Hits are enriched below; roughly 8.7% of the tested compounds scored in any of these assays.
12-LOX inh: blocks human arachidonate 12S-lipoxygenase | purified 12hLO, xylenol orange hydroperoxide absorbance | Potency, µM (top dose mostly 108 µM), usual class: inhibitors | hit rate 1.1% among 580,000
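Purified human 12hLO at 150 nM in 25 mM Hepes, 0.01% Triton X-100, pH 7.0, preincubated 15 min at room temperature with compound. Reaction started with 40 uM arachidonic acid, 30 min at room temperature. Hydroperoxide measured by Fe-xylenol orange, 573/405 nm absorbance ratio.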
BAZ2B inh: blocks human BAZ2B. AlphaScreen BAZ2B-H3K14Ac peptide displacement. Potency, µM (top dose mostly 114 µM), most hits filed as inhibitors. hit rate 4.4% among 360,000. AID 504333. Q9UIF8; note: nearly all actives have a fitted effect of over 60% in size
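BAZ2B 50 nM plus b-H3(5-23)K14Ac 50 nM, PBS pH 7.4/0.01% Tween-20, 30 min RT; compound added (max 110 uM), 30 min RT; streptavidin donor/Ni-chelate acceptor beads 10 ug/mL final, 20 min dark; AlphaScreen read.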
JMJD2A Tudor: blocks the human JMJD2A Tudor domain; AlphaScreen JMJD2A-Tudor / H3K4me3 peptide binding; O75164; Potency, µM (highest dose often 114 µM), actives largely listed as inhibitors; hit rate 4.4% among 390,000; note: nearly all actives have a fitted effect of over 50% in size
Target sequence (O75164 whole entry, looked up, the tested form may be a part): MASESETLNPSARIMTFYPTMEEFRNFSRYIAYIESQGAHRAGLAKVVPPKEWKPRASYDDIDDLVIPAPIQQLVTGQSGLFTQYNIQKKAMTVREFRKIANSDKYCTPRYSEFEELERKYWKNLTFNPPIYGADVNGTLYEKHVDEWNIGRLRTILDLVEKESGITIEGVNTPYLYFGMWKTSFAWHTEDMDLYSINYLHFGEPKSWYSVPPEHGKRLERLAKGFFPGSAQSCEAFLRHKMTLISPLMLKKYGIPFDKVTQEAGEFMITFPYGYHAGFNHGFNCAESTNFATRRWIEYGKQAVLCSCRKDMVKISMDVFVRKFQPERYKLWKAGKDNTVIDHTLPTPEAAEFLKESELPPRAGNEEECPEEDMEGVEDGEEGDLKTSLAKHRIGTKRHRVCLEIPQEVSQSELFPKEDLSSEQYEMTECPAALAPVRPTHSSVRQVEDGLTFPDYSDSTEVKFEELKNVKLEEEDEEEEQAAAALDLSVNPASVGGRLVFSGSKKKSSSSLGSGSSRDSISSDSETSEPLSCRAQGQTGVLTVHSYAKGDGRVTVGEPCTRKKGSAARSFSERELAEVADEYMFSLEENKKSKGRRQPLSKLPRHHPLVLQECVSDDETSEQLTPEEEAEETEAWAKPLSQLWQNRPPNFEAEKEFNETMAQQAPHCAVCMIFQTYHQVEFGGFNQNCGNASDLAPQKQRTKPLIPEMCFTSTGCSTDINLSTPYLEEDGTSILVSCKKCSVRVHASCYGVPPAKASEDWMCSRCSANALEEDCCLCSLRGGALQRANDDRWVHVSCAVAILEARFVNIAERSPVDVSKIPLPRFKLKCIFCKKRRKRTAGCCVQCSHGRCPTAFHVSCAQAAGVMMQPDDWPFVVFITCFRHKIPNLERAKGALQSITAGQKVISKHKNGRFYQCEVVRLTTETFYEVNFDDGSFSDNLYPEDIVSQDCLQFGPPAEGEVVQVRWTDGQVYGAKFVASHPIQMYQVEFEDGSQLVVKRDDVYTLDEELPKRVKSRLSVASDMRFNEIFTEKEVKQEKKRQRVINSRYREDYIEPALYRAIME
Sfp inh: Sfp phosphopantetheinyl transferase inhibition | Biochemical Sfp PPTase activity, qHTS | hit rate 3.5% among 310,000 | Potency, µM, hits mostly inhibitors | AID 1490;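 note: the enzyme is Sfp with the accession as filed and its product quenches rhodamine fluorescence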
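Buffer: 50 mM Hepes-Na pH 7.6, 10 mM MgCl2, 0.01% Nonidet P-40, 0.01% BSA. Enzyme 15 nM, pre-exposed to compound 15 min; substrates then added and fluorescence change tracked over 30 min.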
G9a block: G9a (human) methyltransferase inhibition; hit rate 8.8% among 350,000; AID 504332; G9a H3K9 monomethylation, AlphaScreen, 2 h; Potency, µM (highest dose often 102 µM), actives largely listed as inhibitors; note: nearly all actives have a fitted effect of over 75% in size
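Methyltransferase reactions run at room temperature for 2 h (20 nM enzyme, 500 nM biotin-H3K9 peptide, 20 uM SAM) after a 15 min compound preincubation; product detected by AlphaScreen beads and anti-H3K9me1 antibody.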
HP1b chromo inh: blocks HP1-beta chromodomain binding to methylated histone tails. AlphaScreen HP1-beta / biotin-H3K9me3 peptide binding. P83916. AID 540317. Potency, µM (top dose mostly 114 µM), most hits filed as inhibitors. hit rate 0.56% among 390,000; note: nearly all actives have a fitted effect of over 70% in size
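HP1-beta protein (50 nM final) preincubated 30 min at room temperature with biotinylated H3(1-18)K9me3 peptide (50 nM) in PBS pH 7.4, 0.01% Tween-20, then compound added for 30 min. AlphaScreen streptavidin donor/nickel chelate acceptor beads (10 ug/mL final), 30 min dark, luminescence read.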
Of the large screens only hits and unclear results are named; the others gave an inactive call. Calls come from the whole dose curve; as a rule, active = well fitted curve in the direction sought with a large enough effect; inconclusive = small, poorly fitted or top-dose-only effect, or another doubt; inactive = no such curve, though single readings can be large; an effect the other way counts as inactive or inconclusive.

CC(C)(C)OC(=O)N/N=C\c1ccc(OC(=O)c2ccco2)cc1	JMJD2A Tudor 31.6µM
O=C(N/N=C/c1cccn1-c1ccc([N+](=O)[O-])cc1)C(O)c1ccccc1 (stereo unspecified)	BAZ2B inh inconclusive, JMJD2A Tudor inconclusive, Sfp inh 18µM, G9a block 45µM
CC(C)NC(=O)CCCOc1ccc(Cl)cc1Cl	none
Cc1ccc(-c2cc3c(n2-c2ccc(C)cc2)CC(C)(C)CC3=O)cc1	JMJD2A Tudor inconclusive (no result: Sfp inh)
O=C1NC(=S)NC(=O)C1=Cc1ccccc1C(=O)O	12-LOX inh inconclusive, JMJD2A Tudor 25µM (no result: BAZ2B inh, Sfp inh, G9a block)
O=C(CCc1ccccc1)Nc1nnc(-c2ccccn2)o1	BAZ2B inh 50.1µM, JMJD2A Tudor 20µM, G9a block inconclusive
COc1cc(C2C3C(=O)N(c4ccc(F)cc4)C(=O)C3ON2c2ccccc2)ccc1O (stereo unspecified)	none
COC(=O)c1cccc(Nc2ncnc3sccc23)c1	G9a block 35.5µM (no result: BAZ2B inh)
Cc1nonc1CC(=O)N1CCc2onc(-c3ccc(F)c(F)c3)c2C1	none (no result: BAZ2B inh, JMJD2A Tudor, Sfp inh, G9a block, HP1b chromo inh)
COc1ccccc1OCCOCCN1CCCC1	12-LOX inh inconclusive, JMJD2A Tudor 50µM, G9a block 25µM, HP1b chromo inh inconclusive
CCOC(=O)C(=NCCCN(C)C)NNc1ccc(Br)cc1	12-LOX inh inconclusive, G9a block 7.08µM
C#CCN1C(=O)S/C(=C/c2cc(C)n(CC)c2C)C1=O	none
O=C(NCc1ccccc1C(F)(F)F)C12CN(Cc3ccccc3)CC1C(c1ccc([N+](=O)[O-])cc1)=NO2 (stereo unspecified)	12-LOX inh inconclusive, Sfp inh 2.2µM, G9a block inconclusive
COc1ccc(N2CCN(C(C)C(=O)N3CCCC3)CC2)cc1 (stereo unspecified)	BAZ2B inh 32µM, JMJD2A Tudor 0.79µM, Sfp inh inconclusive, G9a block inconclusive, HP1b chromo inh inconclusive
CCOc1ccc(CC(=O)N2CCC(n3cc(-c4nc(-c5ccccc5)no4)nn3)C2)cc1 (stereo unspecified)	none (no result: BAZ2B inh, JMJD2A Tudor, Sfp inh, G9a block, HP1b chromo inh)
CN(c1ccc(OCC(=O)OCC(=O)Nc2ccccc2)cc1)S(=O)(=O)c1cccs1	none
COc1cc([N+](=O)[O-])cc(/C=N/NC(=O)c2cc(C)nc3ccccc23)c1O	BAZ2B inh 20µM, JMJD2A Tudor 22µM
Cc1cccc(OCC(=O)N2C[C@@H](CO)[C@H](c3ccncc3)C2)c1	none (no result: BAZ2B inh, JMJD2A Tudor, Sfp inh, G9a block, HP1b chromo inh)
COc1ccc(Cl)cc1S(=O)(=O)n1c([N+](=O)[O-])cnc1C	12-LOX inh inconclusive, BAZ2B inh inconclusive, Sfp inh 71µM
COc1cc2c(cc1OC)CN(c1nc(CN3CCOCC3)nc3sc4c(c13)CCC(C)C4)CC2 (stereo unspecified)	BAZ2B inh 32µM, JMJD2A Tudor 25µM, G9a block 14µM, HP1b chromo inh inconclusive
CC1(COc2ccc3[nH]ccc3c2)COc2ccc(C(=O)NCC3CCOCC3)cc2N1 (stereo unspecified)	none (no result: BAZ2B inh, JMJD2A Tudor, Sfp inh, G9a block, HP1b chromo inh)
CC(=O)NC1(C)CCCN(Cc2cc(-c3ccccc3)cs2)C1 (stereo unspecified)	none (no result: BAZ2B inh, JMJD2A Tudor, Sfp inh, G9a block, HP1b chromo inh)
Cc1ccc2nc(N(CCN(C)C)C(=O)c3ccc4c(c3)OCCO4)sc2c1	12-LOX inh inconclusive, BAZ2B inh inconclusive, JMJD2A Tudor inconclusive, G9a block 45µM
CCN(CC)c1cc(C)nc(NCc2ccccc2)n1	none (no result: BAZ2B inh, JMJD2A Tudor, Sfp inh, G9a block, HP1b chromo inh)
O=C(c1ccc(S(=O)(=O)N2CCCCC2)cc1)N1CCN(c2ccccc2)CC1	12-LOX inh inconclusive
COc1ccc(N2CCN(C(=O)c3cn(C4CCCC4)c(=O)c4c3c3ccccc3n4C)CC2)cc1	12-LOX inh inconclusive, BAZ2B inh inconclusive, JMJD2A Tudor 14.1µM, G9a block 31.6µM, HP1b chromo inh inconclusive
COc1cccc(C(=O)Nc2nc3c(s2)CCCC3)c1	12-LOX inh inconclusive, BAZ2B inh inconclusive, JMJD2A Tudor inconclusive, G9a block 10µM (no result: Sfp inh)
O=C(C1=C[C@@H]2[C@H]3C(=O)N(c4ccccc4Cl)C(=O)[C@H]3[C@@H](C(=O)c3ccc(Cl)cc3)N2C=C1)c1ccccc1	G9a block 8.9µM (no result: 12-LOX inh, JMJD2A Tudor, HP1b chromo inh)
CCOC(=O)Cc1csc(N/N=C/c2ccc(Cl)cc2)n1	none (no result: G9a block)
CN(Cc1ccccc1)Cc1ccccc1C(F)(F)F	none (no result: BAZ2B inh, JMJD2A Tudor, Sfp inh, G9a block, HP1b chromo inh)
Cc1nc(-c2cccc(Cl)c2)n(Cc2ccc(C#N)cc2)c(=O)c1CCO	none (no result: BAZ2B inh, JMJD2A Tudor, Sfp inh, G9a block, HP1b chromo inh)
Cc1nc2cc(NS(=O)(=O)c3cccc4cccnc34)ccc2s1	none (no result: G9a block)
CC(C)C(=O)N1CCc2c(n(Cc3cccnc3)n(CCc3ccccc3)c2=O)C1	none (no result: BAZ2B inh, JMJD2A Tudor, Sfp inh, G9a block, HP1b chromo inh)
COc1ccc(CNC(=O)[C@H](C)[C@@H]2C[C@@]2(C)[C@@H](NC(=O)OCc2ccccc2)c2ccccc2)cc1OC	G9a block 50µM
Cc1cc2cc(CNC(=S)Nc3ccc(OC(F)F)cc3)ccc2[nH]1	12-LOX inh inconclusive, BAZ2B inh 45µM, JMJD2A Tudor inconclusive
Cc1ccc(SC(C(=O)c2ccccc2)C(=O)c2ccccc2)cc1	none (no result: BAZ2B inh, JMJD2A Tudor, Sfp inh, G9a block, HP1b chromo inh)

Screening data from PubChem BioAssay.
